# Screening data from PubChem.
# Granule exo inh: blocks lytic granule exocytosis. TALL-104 LAMP-1 surface exposure, flow cytometry; cells stimulated with thapsigargin and PMA. inhibition, % at 10 µM. 360,000 compounds, 0.66% hits;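 active = inhibition above about 55%, limit read from the data; inconclusive = no clear call, values can overlap the other calls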
# B2AR ag: human beta-2 adrenergic receptor agonism by FAP | P07550 | Am2.2-beta2AR cells, FAP receptor internalization, flow cytometry | response, % (test concentration not listed) | 340,000 compounds, 0.43% hits | AID 504454;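 active = response above a set limit, near 3 SD of response in nonfluorescent compounds, cut at about 42% in these data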
# m5-HT2A agonist: mouse HTR2A agonism via beta-arrestin recruitment | CHO-K1 mHTR2A beta-arrestin complementation, luminescence; percent of 30 µM serotonin response | activation, % at 7.6 µM | 360,000 compounds, 0.66% hits;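 active = activation above a run cutoff, the mean activation of all tested compounds plus 3 SD, cut at about 14% in these data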
# NTR1 agonist: NTR1 (human) agonism; NTR1-U2OS beta-arrestin-GFP spot imaging, agonist mode; P30989; 330,000 compounds, 0.17% hits; activation, % at 20 µM; AID 493036;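 active = activation at or above 40% of the spot to cytoplasm intensity ratio, with at least 20 cells analyzed; inconclusive = wells under 20 cells, flagged as cytotoxic or low count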
# Target sequence (P30989 whole entry, looked up): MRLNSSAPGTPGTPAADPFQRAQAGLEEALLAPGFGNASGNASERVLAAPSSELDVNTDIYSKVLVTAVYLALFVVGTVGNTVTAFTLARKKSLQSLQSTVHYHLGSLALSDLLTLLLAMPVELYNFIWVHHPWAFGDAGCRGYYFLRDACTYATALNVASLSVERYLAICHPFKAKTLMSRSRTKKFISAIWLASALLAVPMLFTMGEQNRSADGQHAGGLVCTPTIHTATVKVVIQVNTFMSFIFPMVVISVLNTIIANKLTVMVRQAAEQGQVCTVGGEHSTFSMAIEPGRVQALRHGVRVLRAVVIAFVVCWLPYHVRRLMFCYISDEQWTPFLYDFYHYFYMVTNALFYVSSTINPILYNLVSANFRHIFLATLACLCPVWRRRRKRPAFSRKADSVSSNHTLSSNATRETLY
# ABHD5-PLIN5 inh: inhibitors of human ABHD5-perilipin-5 interaction; Split G. princeps luciferase complementation, luminescence, 4 h; inhibition, % at 4 µM; AID 602281; 360,000 compounds, 0.78% hits;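 active = inhibition above the mean inhibition across every tested compound plus 3 SD, cut at about 22% in these data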
# NTR1 ag confirm: NTR1 (human) agonism, confirmed. shares compounds with NTR1 agonist. NTR1-U2OS beta-arrestin-GFP translocation imaging. activation, % at 20 µM. 480 compounds, 38% hits. AID 504550;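 active = mean activation at 20 µM of at least 40%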
# B2AR ag CP1: agonists of human beta-2 adrenergic receptor; shares compounds with B2AR ag; 1,100 compounds, 25% hits; percent response (surface receptor), % at 10 µM; Am2.2-beta2AR cells, FAP surface receptor, flow cytometry; hits give low values;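 active = surface receptor percent response at or below 58%, roughly 3 SD from nonfluorescent compounds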
# FAP fluor counter: flagged in Am2.2 fluorescence counterscreen for beta-2AR agonists | shares compounds with B2AR ag | Am2.2 cells, FAP fluorogen flow cytometry; hits give low values | calls only at 10 µM | 1,100 tested, under 10 active | AID 588765;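 active = percent response below a set limit in fluorescence channel 1 and below 50% in channel 8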
# ABHD5 PLIN5 conf: ABHD5-PLIN5 interaction inhibition, confirmed; shares compounds with ABHD5-PLIN5 inh; biochemical ABHD5-PLIN5 interaction, luminescence; inhibition, % at 4 µM; 2,200 compounds, 67% hits; AID 651612; in the data active = inhibition above about 23%
# HNF4 split-luc: HNF4 split-luciferase signal hit, counter-screen; shares compounds with ABHD5-PLIN5 inh; HNF4 dimerization, luminescence, biochemical; inhibition, % at 4 µM; 2,200 compounds, 77% hits;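 active = mean inhibition across replicate wells exceeding the computed hit threshold, cut at about 13% in these data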;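 note: light from luciferase halves that rejoin when HNF4 fusion proteins dimerize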
# Numbers stand for hits; 0 = inactive; ? = inconclusive; - = no result shown. Hits are enriched below; roughly 2.3% of the tested compounds scored in any of these assays.
SMILES,Granule exo inh,B2AR ag,m5-HT2A agonist,NTR1 agonist,ABHD5-PLIN5 inh,others
Cc1cccc(N2CCc3c2nc2ccccc2c3N)c1,0,0,0,0,0,
COc1cc2c3c(c1OC)Oc1ccc(cc1)C[C@H]1c4c(cc(OC)c(OC)c4Oc4ccc(cc4)C[C@@H]3N(C)CC2)CCN1C,0,44.8,0,0,0,
CC(NCc1ccc(Cl)cc1Cl)C(O)c1ccccc1 (stereo not given),0,0,0,0,0,B2AR ag CP1=0;FAP fluor counter=0
Cc1cccc(C)c1-n1nnnc1C(c1ccccc1OC(F)(F)F)N1CCC(n2c(=O)[nH]c3ccccc32)CC1 (stereo not given),0,-,0,-,0,
COc1ccc2nc(/N=C/c3c(O)n(-c4cccc(Cl)c4)c(=O)[nH]c3=O)sc2c1,0,0,0,0,22.9,
NCCc1c[nH]c2ccc(F)cc12,-,-,-,0,-,
Cc1cccc(C)c1-n1nnnc1C(C1CC1)N1CCC2(CC1)C(=O)NCN2c1ccccc1 (stereo not given),0,-,0,-,0,
COC(=O)[C@]12OC[C@]34C([C@@H](O)[C@@H]1O)[C@]1(C)CC(=O)C(O)=C(C)[C@@H]1C[C@H]3OC(=O)[C@H](O)[C@@H]24 (stereo not given in full),0,42.5,0,0,0,B2AR ag CP1=0;FAP fluor counter=0
O=C1NC(=S)NC(=O)C1=Cc1cccc2cc3ccccc3cc12,0,93.5,0,-,0,
CCOc1c(Cl)cc(CNC(C)C(O)c2ccccc2)cc1OC (stereo not given),0,0,0,0,0,B2AR ag CP1=0;FAP fluor counter=0
O=C1NC(=O)C(=Cc2ccc(SC3CCCCC3)o2)C(=O)N1,0,0,0,50.2,0,NTR1 ag confirm=67.6
CCC1CN1P(=O)(N1CCCC1)N1CC1CC (stereo not given),0,0,0,-,0,
CCOC(=O)[C@]12Cc3ccccc3[C@H]1N(CCC(=O)OC)C(=O)c1cc(OC)ccc12,0,-,0,-,0,
Cc1c2cnn(CC(=O)N3CCC4(CC3)OCCO4)c(=O)c2c(C)n1Cc1ccc(F)cc1,0,0,0,0,0,
O=S(=O)(c1cccc(C(F)(F)F)c1)N1Cc2ccccc2-n2nncc2C1,0,-,0,-,0,
CC(C)CCNC(=O)c1c(N)n(CC2CCCO2)c2nc3ccccc3nc12 (stereo not given),0,0,0,42.7,0,NTR1 ag confirm=0
Cc1ccc(NC(=O)CC[C@H]2O[C@@H](n3cnc4c(NC(=O)c5ccccc5)ncnc43)[C@H](O)[C@@H]2O)cc1C,0,-,0,-,0,
COc1cc(CNCCc2c[nH]c3ccccc23)cc(OC)c1OC,0,-,0,-,0,
COCCNC(=O)Cn1cc(C=C2C(=O)NC(=O)NC2=O)c2ccccc21,?,0,0,0,22.5,
O=C(Cn1ncc2c3ccccc3n(Cc3ccccc3F)c2c1=O)N1CCC2(CC1)OCCO2,0,50.5,0,0,0,
COc1ccc(C(O)C(C)NC(C)C(O)c2ccc(OC)cc2)cc1 (stereo not given),0,0,0,0,0,B2AR ag CP1=0;FAP fluor counter=0
CC1=CC(O)C(O)C2(C)C1CC1OC(=O)C(O)C3C(C)C(O)C4(O)OCC13C42 (stereo not given),0,0,0,-,0,
COc1ccc(C(O)CNC(C)C)c(F)c1OC (stereo not given),0,0,0,0,0,B2AR ag CP1=0;FAP fluor counter=0
Oc1cc(O)cc(/C=C/c2ccc(O)cc2O)c1,0,0,0,0,0,
COc1ccc(C(c2nnnn2-c2c(C)cccc2C)N2CCC3(CC2)C(=O)NCN3c2ccccc2)cc1 (stereo not given),0,-,0,-,0,
SMILES,Granule exo inh,B2AR ag,m5-HT2A agonist,NTR1 agonist,ABHD5-PLIN5 inh,others
CCOC(=O)[C@]12Cc3cc(Cl)ccc3[C@H]1N(C)C(=O)c1ccccc12,0,-,0,-,0,
O=C1NC(=O)N(c2ccccc2)C(=O)/C1=C\C=C\c1ccccc1,0,0,0,73.9,0,NTR1 ag confirm=49.1
COc1ccc(C2=NCC(=O)N(CC(=O)NCc3ccco3)c3sc4c(c32)CCCC4)cc1,0,0,0,0,38.0,
CC(=O)n1cc(C=C2C(=O)NC(=O)NC2=O)c2ccccc21,0,0,0,0,0,
c1ccc(-c2cc(-c3ccccc3)[n+](-c3ccccc3)c(-c3ccccc3)c2)cc1,?,0,0,67.0,0,NTR1 ag confirm=65.3
Cc1ccc(-c2cc(-c3ccccc3)cc(-c3ccccc3)[n+]2-c2ccccc2)cc1,0,0,0,50.3,0,NTR1 ag confirm=82.4
O=C1NC(=O)N(c2ccccc2F)C(=O)/C1=C/c1cn(CC(=O)N2CCOCC2)c2ccccc12,-,-,-,41.7,-,NTR1 ag confirm=0
CCOP(=O)(Nc1ccc2c(c1)C(=NNC(N)=S)c1ccccc1-2)OCC,0,0,0,-,0,
CN(C)C(=O)Oc1ccc2c(c1)O/C(=C\c1cccc(Cl)c1)C2=O,0,53.3,0,0,0,
O=C1NC(=O)N(c2ccccc2)C(=O)/C1=C\c1ccc([N+](=O)[O-])s1,-,0,-,0,-,
COC(=O)[C@@H]1N=C(c2ccc(OC)cc2)O[C@]12C(=O)N(C)c1ccc(Cl)cc12,0,-,0,-,0,
COC(=O)C[C@]1(C(=O)OC)CN(C#N)N(c2ccc(Cl)cc2)C12c1ccccc1-c1ccccc12,0,0,0,41.3,78.3,NTR1 ag confirm=62.2;ABHD5 PLIN5 conf=97.6;HNF4 split-luc=97.0
CC(=O)OC1C(O)C2=C3C4(C)C1C(C)(C)C(=O)CC4C3(O)C(OC(C)=O)C1(CC1C)C2=O (stereo not given),0,-,0,-,22.3,
CCOC(=O)c1c(/N=C/C2C(=O)NC(=S)NC2=O)sc2c1CCC2,0,0,0,-,0,
COc1cc2c3cc1Oc1c(OC)c(OC)cc4c1[C@H](Cc1ccc(cc1)Oc1cc(ccc1O)C[C@H]3N(C)CC2)N(C)CC4,0,0,0,0,0,
COc1ccc(OC)c(N=Cc2c(O)n(Cc3ccccc3)c(=S)[nH]c2=O)c1,0,0,0,58.6,0,NTR1 ag confirm=64.9
N=C(N)c1c(O)n(C2CCCCC2)c(=O)n(C2CCCCC2)c1=O,0,0,0,53.7,0,NTR1 ag confirm=0
COC(=O)C1=C(c2ccccc2)C[C@@H]2CC[C@H]1N2C(=O)N1CCC(O)CC1,0,0,0,0,0,
